Shown are actives, neighbours in structure and some others; about 21% of the full set was active somewhere.
Pf growth 96h – P. falciparum growth inhibition at 96 hours | Potency, µM (highest dose often 28.7 µM), hits mostly inhibitors | P. falciparum luciferase reporter growth, 96 h | actives 6.9% (n = 320,000) | AID 504834
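Two-generation exposure (96 h) targets delayed-death phenotype. Reporter parasites carrying integrated firefly luciferase, in red cells at 2% hematocrit and 0.05% parasitemia final, kept at 37 C, 5% CO2; luminescence loss indicates inhibition.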
CHX counter – counter-screen hit for Shiga toxin inhibitors, cycloheximide | AID 2314 | actives 12% (n = 300,000) | max response, % | cell reporter, cycloheximide protein synthesis inhibition counterscreen; in the data active = max response mostly above about 13%, no sharp cut-off; inactive = mostly below about 14%; also: read at 38.3 µM for the half of the compounds with a filed dose
Pf growth 48h – P. falciparum growth inhibition at 48 hours (one generation); P. falciparum luciferase growth in erythrocytes, 48 h; Potency, µM (series often up to 28.7 µM), usual class: inhibitors; actives 5.9% (n = 310,000); AID 504832
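In quantitative HTS format, infected erythrocytes bearing luciferase-reporter parasites were treated for a single generation at 37 C. Luminescence after adding detection reagent served as the growth measure.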
Shiga toxin inh – blocks Shiga toxin action in Vero cells; Vero cells, Shiga toxin protein synthesis inhibition reporter; inhibition, % at 38.7 µM; actives 9.2% (n = 290,000); AID 2315; in the data active = inhibition mostly above about 28%, no sharp cut-off; inactive = mostly below about 43%
Large screens that a line does not name were inactive. Unless noted, calls follow the shape of the dose curve; as a rule, active = well fitted inhibition curve with a large enough effect; inconclusive = small, poorly fitted or top-dose-only effect, or another doubt; inactive = no such curve, though single readings can be large or run the other way.

Nc1nc(CSC(=S)N2CCCCC2)nc(Nc2ccccc2)n1	CHX counter 40, Shiga toxin inh 87
N#Cc1cccc(NC(=O)CSc2ccccc2)c1	CHX counter 9.1
Cc1ccc(C(=O)N2CCN(S(=O)(=O)c3ccccc3[N+](=O)[O-])CC2)o1	none
Cc1ccc[n+](CC(=O)Nc2c(Cl)cc(Cl)cc2Cl)c1	CHX counter 25, Shiga toxin inh 76
O=C(CN(Cc1ccco1)S(=O)(=O)c1ccccc1)N/N=C/c1cccc(O)c1	Shiga toxin inh 48
CC1=NN(c2ccccc2)C(=O)/C1=C/c1cc2cc(C)ccc2nc1N1CCCCC1	CHX counter 23, Pf growth 48h inconclusive
NC1=C(c2ccccc2)C(=O)NC1=O	none
CC(NC(=O)Nc1cccc([N+](=O)[O-])c1)(C(F)(F)F)C(F)(F)F	Pf growth 96h inconclusive, Pf growth 48h inconclusive
COc1ccc(/C=N/Nc2nc(C(=O)O)cs2)cc1	CHX counter 24.9, Shiga toxin inh 33.9
COc1ccccc1N1CCN(C/C(O)=C(\C#N)c2nc(-c3ccccc3)cs2)CC1	Pf growth 96h inconclusive
O=C(c1ccc(NS(=O)(=O)c2cccs2)cc1)N1CCOCC1	none
COc1ccccc1C(=O)C1CCCN(C(=O)c2cccc(-n3cccn3)c2)C1 (stereo not drawn)	none
COc1ccc(CCC(=O)Nc2cc(Cl)ccc2N2CCN(C)CC2)cc1	Pf growth 96h 4.7µM, Pf growth 48h 7.4µM
Cc1occc1C(=O)N/N=C/c1cccs1	CHX counter 33.1, Shiga toxin inh 84.1
CC(=O)/C=C/c1ccccc1Oc1c(F)c(F)nc(F)c1F	Pf growth 96h 9.3µM, Pf growth 48h inconclusive
Cc1ccc(NC(=O)c2ccc3nc[nH]c3c2)cc1C	CHX counter 45.5, Shiga toxin inh 74.1

Assay outcomes as filed in PubChem.
